Experimental data: ChEMBL document CHEMBL4296182, “CO-ADD screening of NIH NCI Diversity Set V”
For part of these data: Results with a measured potency or affinity are listed apart.

Columns and labels:
[1] = test system: Staphylococcus aureus; experiment: Antibacterial activity against Staphylococcus aureus MRSA ATCC 43300 (CO-ADD:GP_020); MIC in CAMBH media using NBS plates, by Resazurin F(560/590); format: functional; conditions: Concentration 20 uM, ASSAY_TEST Inhibition of Bacterial Growth, detection method Resazurin, Fluorescence (ex560/em590), MEDIA CAMHB, plate type 384well, CORNING #3640, time 18 hr
[2] = test system: Acinetobacter baumannii; experiment: Antibacterial activity against Acinetobacter baumannii ATCC 19606 (CO-ADD:GN_034); MIC in CAMBH media using NBS plates, by Resazurin F(560/590); format: functional; conditions: Concentration 20 uM, ASSAY_TEST Inhibition of Bacterial Growth, detection method Resazurin, Fluorescence (ex560/em590), MEDIA CAMHB, plate type 384well, CORNING #3640, time 18 hr
[3] = test system: Escherichia coli; experiment: Antibacterial activity against Escherichia coli ATCC 25922 (CO-ADD:GN_001); MIC in CAMBH media using NBS plates, by Resazurin F(560/590); format: functional; conditions: Concentration 20 uM, ASSAY_TEST Inhibition of Bacterial Growth, detection method Resazurin, Fluorescence (ex560/em590), MEDIA CAMHB, plate type 384well, CORNING #3640, time 18 hr
[4] = test system: Klebsiella pneumoniae; conditions: Concentration 20 uM; ASSAY_TEST Inhibition of Bacterial Growth; detection method Absorption (OD600); MEDIA CAMHB; plate type 384well; NBS; CORNING #3640; time 18 hr
[5] = test system: Candida albicans; conditions: 20 µM
[6] = test system: Cryptococcus neoformans; conditions: Concentration 20 uM; ASSAY_TEST Inhibition of Fungal Growth; detection method Resazurin; Absorption (OD600-OD570); plate type 384well; NBS; CORNING #3640

SMILES	Inhibition [1] [%]	Inhibition [2] [%]	Inhibition [3] [%]	Inhibition [4] [%]	Inhibition [5] [%]	Inhibition [6] [%]
CN1CCN(c2nc(N)c(Br)c(Cl)n2)CC1	8.04	10.68	2.4	16.05	2.84	-7.43
CN1CCc2cc3c(cc2C1)OCO3	-5.07	-14.77	11.12	3.04	1.35	-8.47
CN1C(=O)CC[C@@]2(C)C1=CC[C@@H]1[C@@H]2CC[C@@]2(C)[C@H]1CC[C@]2(C)O	8.7	-5.24	22.22	11.27	-0.13	-18.95
CCC1CCC(C)N(N=O)C1 (stereo not drawn)	-0.88	-14.6	6.08	7.29	-0.7	-1.16
CCOC(=O)c1ccc2nc(-c3ccc(S(=O)(=O)F)cc3)cc(O)c2c1	10.74	13.99	0.41	7.81	1.06	-10.46
CN1C(=O)NC(=O)C(/N=N/c2ccc(Cl)cc2)C1=O (stereo not drawn)	11.94	12.18	3.45	13.9	1.14	-3.1
c1cc(C2N3CCCN2CC3)ccn1 (stereo not drawn)	15.5	-12.77	15.45	9	-1.44	-3.06
CC(C)(C)c1cc(C=C(C#N)C#N)cc(C(C)(C)C)c1O [TYRPHOSTIN A9]	-5.13	-9.85	13.03	23.47	14.2	6.62
CCOP(=O)(OCC)/C(C#N)=C/c1ccc(-c2ccc(F)cc2F)o1	7.13	-5.44	9.56	5.2	10.3	-6.44
O=P(Oc1ccccc1)(Oc1ccccc1)c1ccccc1	1.14	-14.38	1.1	1.03	4.45	-2.59
C=CCNC(=S)Nc1ccc(OC(=O)Nc2ccc(Cl)c(Cl)c2)cc1	9.35	4.81	5.81	5.22	2.25	-4.79
CN1CCCC1c1ccc(O)nc1 (stereo not drawn)	23.44	-7.12	16.87	15.46	-1.49	-7.69
O=C1CN=C(c2ccc[nH]2)c2cc(Cl)ccc2N1	5.67	14.08	-2.95	17.48	0.21	-5.64
Cc1c(C(=O)c2ccccc2)c2ccccc2n1C	14.29	-0.59	13.79	4.42	1.53	-16.28
Cc1ccccc1-n1c(/C=C\c2ccccn2)nc2ccccc2c1=O	-4.95	-2.79	7.76	14.95	5.08	-6.01
COc1cc(OC)cc(C2(C#N)CCN(C)CC2)c1	3.06	10.25	-15.21	17.67	8.63	25.01
C/C=C/CC1(CC)C(=O)NC(=S)NC1=O	-2.18	-12.12	-2.34	1.47	1.14	0.11
CS(=O)(=O)O.O=C1CCC2(O)[C@@H]3Cc4ccc(O)c5c4[C@]2(CCN3Cc2ccoc2)C1O5 (stereo partly drawn)	1.32	-2.4	-2.68	10.23	1.48	-6.77
CN1C2c3ccccc3C3C4c5ccccc5C(C31)C(C2[N+](=O)[O-])N4C (stereo not drawn)	16.96	4.34	9.05	7.01	2.24	-16.47
CC(C)OC1CCCC(O)C1CC(=O)O (stereo not drawn)	1.66	-13.22	6.88	-1.53	-0.2	-7.06
Nc1nc(N)c2cnnn2n1	-6.46	-8.05	-17.28	8.25	5.35	23.1
CC1(C)NC(=S)C(C)(C)N1N=O	8.42	-13.11	8.85	8.33	5.47	-2.68

SMILES	Inhibition [1] [%]	Inhibition [2] [%]	Inhibition [3] [%]	Inhibition [4] [%]	Inhibition [5] [%]	Inhibition [6] [%]
C=CCCC1(C2=CCCCC2)C(=O)NC(=O)NC1=O	0.11	-12.21	7.91	12.33	3.67	-8.53
CC12CCC3C(CC=C4CC(O)CCC43C)C1C/C(=C\N1CCCC1)C2=O (stereo not drawn)	1.08	21.07	1.6	23.67	-3.81	-14.08
COc1cccc2c1C(=O)c1c(O)c3c(c(O)c1C2=O)C[C@@](O)(/C(C)=N\O)C[C@@H]3OC1CC(N)C(O)C(C)O1.Cl (stereo partly drawn)	-16.23	-1.97	2.23	11.93	-6.16	-5.57
Cc1nc(C)c(C(=O)N/N=C/c2ccc(N(CCCl)CCCl)cc2)s1	4.54	12.95	1.76	6.18	-1.16	-8.81
O=C1NC(=O)C(=Cc2csc3ccccc23)C(=O)N1	-1.57	11.43	7.83	15.53	23.9	-17.03
O=C(CF)N(O)c1ccc(/C=C/c2ccccc2)cc1	-10.86	-11.91	10.97	1.67	12.6	-7.92
CC(=O)OC1CCC2(C)C(CCC3C2CC(=O)C2(C)C3CC(N3CC3)C2C(C)=O)C1 (stereo not drawn)	-6.66	-5.39	9.74	4.84	-0.96	-1.15
CN1CCC(c2c[nH]c3ccccc23)C1 (stereo not drawn)	10.13	1.97	-8.69	8.23	0.53	10.07
CN(C)P(=O)(N(C)C)N1CC1	13.5	-2.37	15.32	12.98	-1.16	-11.15
CC(=O)O.CCC(N)Cc1c[nH]c2ccccc12 (stereo not drawn) [ETRYPTAMINE ACETATE]	10.71	-7.1	6.98	14.32	2.48	-7.72
Cc1ncc([N+](=O)[O-])n1CCOC(N)=O [BAMNIDAZOLE]	2.14	-5.43	15.41	2.21	2.39	7.78
CCCCOP(=O)(OCCCC)C1(C)CC(=O)CC(C)(C)C1 (stereo not drawn)	5.73	-6.49	-5.15	23.67	1.05	-15.51
O=C1N[C@H]2[C@H](O)[C@H](O)[C@@H](O)[C@H](O)[C@@H]2c2cc3c(c(O)c21)OCO3 [PANCRATISTATIN]	12.72	6.17	0.6	1.56	0.06	-14.69
CNC(=O)Oc1c(O)ccnc1C	3.2	-15.53	4.87	2.24	5.45	-9.19
CCN1CC2C3CCC(C)(O3)C2C1 (stereo not drawn)	2.81	-6.99	12.74	12.11	0.39	-3.82
O=C(NC(=O)c1c(F)cccc1F)Nc1cc(Cl)c(F)c(Cl)c1F [TEFLUBENZURON]	1.58	-16.27	15.1	2.21	-1.38	-2.13
CCC1CN1P(=O)(Oc1ccc(Cl)cc1)N1CC1CC (stereo not drawn)	5.27	-3.62	11.85	2.63	4.31	-4.87
CCc1cc2c(cc1-c1csc(CC(=N)NO)n1)C(C)(C)CCC2(C)C	9.42	7.35	-22.59	1.69	7.1	24.54
COc1ccc2c3c1O[C@H]1C[C@@H](O)C=C[C@@]31CCN(C)C2 [GALANTAMINE]	2.8	5.17	-15.55	17.41	7.99	22.63
CC12CCC3C(CCC4Cc5[nH]c6ccccc6c5CC43C)C1CCC2O (stereo not drawn)	-0.19	-0.61	16.15	10.81	-1.61	-15.22
[Cl-].c1ccc(-c2nn(-c3ccccc3)[n+](-c3ccccc3)n2)cc1 [TETRAZOLIUM RED]	-10.8	-19.48	7.25	5.91	0.89	-6.85
